Experiment [1] deals with Vero E6 infected with SARS-CoV-2. Briefly: inhibition of SARS-CoV-2 cytopathic effect; higher = more antiviral protection, active = above 15. Conditions: 48 h. A general note: Damage to the host cells serves as the signal in cytopathic effect assays.
For experiment [2] the test system is unchanged. Nature of the experiment: morphology score (similarity to uninfected cells); higher = more like uninfected cells. The conditions noted are these: 24 h.
Experiment [3] shares this test system. Briefly: SARS-CoV-2 infection rate relative to infected DMSO; higher = more infection, active = 60 or less. Conditions: 24 h.

The structures appear in SMILES notation.

As for `COc1cc(C(=O)NCC2(N(C)C)CCCC2)cc(OC)c1OCc1ccccc1`, the “inhibition of SARS-CoV-2 cytopathic effect” value (“inhibition” for short) in experiment [1] (1 nM) is 0.5% (inactive); in experiment [1] (8.33 nM), 4.04% (inactive); in experiment [1] (100 nM) it was 5.81% (inactive); in experiment [1] (833.33 nM), -2.21% (inactive); in experiment [1] (10000 nM), -8% (inactive).

Regarding `O=[N+]([O-])c1cc([As](=O)(O)O)ccc1O` [roxarsone], the “inhibition” value in experiment [1] (1 nM) was -3.44% (inactive); in experiment [1] (8.33 nM), -2.76% (inactive); in experiment [1] (100 nM) it was -4.83% (inactive).

In the case of `CC(=O)[O][Hg][c]1ccccc1` [phenylmercuric-acetate], the “inhibition” value is -1.11% (inactive) in experiment [1] (1 nM), -1.71% (inactive) in experiment [1] (8.33 nM) and -0.22% (inactive) in experiment [1] (100 nM).

On to `CN[C@H]1CN(c2ccc3c(=O)c(C(=O)O)cn(-c4nccs4)c3n2)C[C@@H]1OC` [voreloxin], for which the “inhibition” value in experiment [1] (1 nM) was 0.95% (inactive); in experiment [1] (8.33 nM), -1.14% (inactive); in experiment [1] (100 nM), 2.62% (inactive); in experiment [1] (833.33 nM), -0.72% (inactive); in experiment [1] (10000 nM), 0.56% (inactive).

Consider `CCCCOc1ccc(-c2cncc(C(=O)NCc3cccnc3N3CCOCC3)c2)cc1Cl`, for which the “inhibition” value in experiment [1] (1 nM) is -0.69% (inactive); in experiment [1] (8.33 nM), -2.48% (inactive); in experiment [1] (100 nM), -0.55% (inactive); in experiment [1] (833.33 nM), -1.43% (inactive); in experiment [1] (10000 nM) it was -3.95% (inactive).

`CC[C@H](C(=O)N1CCCC[C@H]1C(=O)O[C@H](CCc1ccc(OC)c(OC)c1)c1cccc(OCC(=O)NCCNC(=O)COc2cccc([C@@H](CCc3ccc(OC)c(OC)c3)OC(=O)[C@@H]3CCCCN3C(=O)[C@@H](CC)c3cc(OC)c(OC)c(OC)c3)c2)c1)c1cc(OC)c(OC)c(OC)c1`: the “inhibition” value in experiment [1] (1 nM) is -3.12% (inactive); in experiment [1] (8.33 nM), -1.9% (inactive); in experiment [1] (100 nM), -0.97% (inactive).

For `COc1ccc2[nH]c3c(-c4cccc5ccccc45)nccc3c2c1` (10 µM), in experiment [2], the morphology score is -0.0282. Moreover, the SARS-CoV-2 infection rate in experiment [3] was 111% (inactive).

As for `CC1=CC(=C(c2ccc(N)cc2)c2ccc(N)cc2)C=CC1=N` [basic-fuchsin], the “inhibition” value in experiment [1] (1 nM) is 0.76% (inactive); in experiment [1] (8.33 nM), 0.35% (inactive); in experiment [1] (100 nM) it was 1.45% (inactive); in experiment [1] (833.33 nM), -0.79% (inactive); in experiment [1] (10000 nM) it was -17.1% (inactive).

For `NCCC[C@H](N)CC(=O)N[C@H]1CNC(=O)[C@H]([C@H]2C[C@H](O)NC(N)=N2)NC(=O)/C(=C/NC(N)=O)NC(=O)[C@H](CO)NC(=O)[C@H](CO)NC1=O` [viomycin], the entries for the “inhibition” value in experiment [1] (1 nM), in experiment [1] (8.33 nM) and in experiment [1] (100 nM) were 2.35% (inactive), 1% (inactive) and -1.8% (inactive), respectively.

As to `Nc1nc(OCc2cc(Br)cs2)c2[nH]cnc2n1` [lomeguatrib], the “inhibition” value in experiment [1] (1 nM) is -1% (inactive); in experiment [1] (8.33 nM), 0% (inactive); in experiment [1] (100 nM), 0.04% (inactive); in experiment [1] (833.33 nM) it was -0.89% (inactive); in experiment [1] (10000 nM) it was 0.11% (inactive).

Consider `O=c1[nH]c2cc(Cl)ccc2c(O)c1-c1cccc(Oc2ccccc2)c1`, for which the “inhibition” value was 1.74% (inactive) in experiment [1] (1 nM), 0.53% (inactive) in experiment [1] (8.33 nM) and 2.73% (inactive) in experiment [1] (100 nM).

In the case of `CC(=O)NCCCCCC(=O)O` [acexamic-acid], the “inhibition” value in experiment [1] (1 nM) was 1.78% (inactive); in experiment [1] (8.33 nM) it was 1.59% (inactive); in experiment [1] (100 nM) it was 0.61% (inactive); in experiment [1] (833.33 nM), 0.94% (inactive); in experiment [1] (10000 nM), 0.09% (inactive).

As for `CN=c1nc(-c2ccccc2)n(-c2ccccc2)s1`, the “inhibition” value in experiment [1] (1 nM) was 1.73% (inactive); in experiment [1] (8.33 nM), 0.95% (inactive); in experiment [1] (100 nM), -0.38% (inactive); in experiment [1] (833.33 nM), 0.89% (inactive); in experiment [1] (10000 nM), -1.43% (inactive).

Regarding `CCOC(=O)c1ccccc1OC(N)=O` [ethyl-2-(carbamoyloxy)benzoate], the “inhibition” value was -8.28% (inactive) in experiment [1] (1 nM); -7.77% (inactive) in experiment [1] (8.33 nM); -4.5% (inactive) in experiment [1] (100 nM); -2.39% (inactive) in experiment [1] (833.33 nM); -3.35% (inactive) in experiment [1] (10000 nM).

As for `C[CH2][Hg][S]c1ccccc1C(=O)[O-].[Na+]` [thiomersal], the “inhibition” value in experiment [1] (1 nM) was 0.94% (inactive); in experiment [1] (8.33 nM), 0.96% (inactive); in experiment [1] (100 nM) it was 1.12% (inactive).

In the case of `CCc1c2c(nc3ccc(O)cc13)-c1cc3c(c(=O)n1C2)COC(=O)[C@]3(O)CC`, the “inhibition” value is 1.57% (inactive) in experiment [1] (1 nM); 0.05% (inactive) in experiment [1] (8.33 nM); -1.96% (inactive) in experiment [1] (100 nM); -6.66% (inactive) in experiment [1] (833.33 nM); -16.9% (inactive) in experiment [1] (10000 nM).

Consider `COC(=O)[C@H](CC(C)C)NC(=O)[C@@H](N)CC(C)C` [leucylleucine-methyl-ester], for which the “inhibition” value in experiment [1] (1 nM) is -2.04% (inactive); in experiment [1] (8.33 nM), 0.78% (inactive); in experiment [1] (100 nM), -1.7% (inactive); in experiment [1] (833.33 nM), -0.61% (inactive); in experiment [1] (10000 nM) it was -0.55% (inactive).

With `COc1ccc(C2=N[C@@H](c3ccc(Cl)cc3)[C@@H](c3ccc(Cl)cc3)N2C(=O)N2CCNC(=O)C2)c(OC(C)C)c1` [nutlin-3] (0.833333 µM), the morphology score in experiment [2] came out at 0.101. Further, in experiment [3], the SARS-CoV-2 infection rate is 117% (inactive).

With `CN[C@@H]1[C@H](O)[C@H](NC)[C@H]2O[C@@]3(O)C(=O)C[C@@H](C)O[C@H]3O[C@@H]2[C@H]1O` [spectinomycin], the “inhibition” value in experiment [1] (1 nM) is 1.83% (inactive); in experiment [1] (8.33 nM), 2% (inactive); in experiment [1] (100 nM), 1.36% (inactive); in experiment [1] (833.33 nM), 4.54% (inactive); in experiment [1] (10000 nM), 3.59% (inactive).

`CC(=O)Nc1cc([As](=O)(O)O)ccc1O` [acetarsol]: the “inhibition” value in experiment [1] (1 nM) was 0.15% (inactive); in experiment [1] (8.33 nM), 0.13% (inactive); in experiment [1] (100 nM) it was 1.84% (inactive).

As for `O=C([O-])c1ccccc1-c1c2cc(Br)c(=O)cc-2oc2[c]([Hg+])c([O-])c(Br)cc12.[Na+].[Na+].[OH-]` [merbromin], the “inhibition” value in experiment [1] (1 nM) is -11.2% (inactive); in experiment [1] (8.33 nM), -13.3% (inactive); in experiment [1] (100 nM), -11.5% (inactive).
